# Results taken from PubChem BioAssay (EPA / NIEHS).
# Results filed as inconclusive are left out. Active and inactive are the calls of the source. The calls were made as follows: active = hit-call score of the fitted dose curve at least 0.9, where 1 is the maximum; inconclusive = response in the unintended direction; inactive = score below 0.9.
# Experiments:
# [1] = Tanguay_ZF_120hpf_OTIC_legacy: (Legacy) Oregon State University Tanguay Lab 120 Hour Post-fertilization zebrafish Assay for Otic Vesicle Malformation (AID 2283639)
# Outline: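 Brightfield scoring at 120 hpf, binary present/absent; DMSO negative control, 5uM trimethyltin chloride positive control. Static exposure at 28C, final DMSO 0.64% (vol/vol). Dead embryos not scored for malformation.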
# [2] = Tanguay_ZF_120hpf_PE_legacy: (Legacy) Oregon State University Tanguay Lab 120 Hour Post-fertilization zebrafish Assay for Pericardial Edema (AID 2283640);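 as to AC50: potency for increased incidence of pericardial edema versus DMSO baseline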
# Outline: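 Scoring was binary, by brightfield microscopy at 120 hpf, and skipped where mortality occurred. Wild-type embryos were kept under sealed, foil-covered static exposure at 28C in 0.64% (vol/vol) DMSO.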
# [3] = Tanguay_ZF_120hpf_BRAI_legacy: (Legacy) Oregon State University Tanguay Lab 120 Hour Post-fertilization zebrafish Assay for Brain Malformation (AID 2283641)
# Outline: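 Binary brightfield scoring of brain malformation at 120 hpf in Tropical 5D larvae held under static exposure at 28C (0.64% v/v DMSO), non-mortality endpoints skipped if dead. Positive control: 5uM trimethyltin chloride; fit versus DMSO.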
# [4] = Tanguay_ZF_120hpf_SOMI_legacy: (Legacy) Oregon State University Tanguay Lab 120 Hour Post-fertilization zebrafish Assay for Somite Malformation (AID 2283647)
# Outline: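 Binary somite-defect scoring at 120 hpf, omitted for embryos that died, in wild-type (Tropical 5D) zebrafish with chorion removed by pronase at 4 hpf; static exposure began 6 hpf, single embryos per well, 28C, 0.64% DMSO; fitted positive versus DMSO.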
# [5] = Tanguay_ZF_120hpf_CFIN_legacy: (Legacy) Oregon State University Tanguay Lab 120 Hour Post-fertilization zebrafish Assay for Caudal Fin Malformation (AID 2283649)
# Outline: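 Binary brightfield scoring of caudal fin defects at 120 hpf after static, light-shielded exposure at 28C from 6 hpf. Tropical 5D embryos, chorion removed with pronase at 4 hpf, final DMSO 0.64%.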
# [6] = Tanguay_ZF_120hpf_PIG_legacy: (Legacy) Oregon State University Tanguay Lab 120 Hour Post-fertilization zebrafish Assay for Pigmentation Malformation (AID 2283650)
# Outline: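 Endpoint is incidence of abnormal pigmentation at 120 hpf in dechorionated 5D zebrafish exposed singly from 6 hpf at 28C, DMSO vehicle at 0.64%. Embryos dying by 24 or 120 hpf are excluded from scoring.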
# [7] = Tanguay_ZF_120hpf_CIRC_legacy: (Legacy) Oregon State University Tanguay Lab 120 Hour Post-fertilization zebrafish Assay for Circulatory Malformation (AID 2283651)
# Outline: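 Static exposure, 6–120 hpf, 28C, sealed and dark; one dechorionated 5D embryo/well; DMSO 0.64% v/v final. Binary circulation endpoint by brightfield; dead embryos not scored.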
# [8] = Tanguay_ZF_120hpf_TRUN_legacy: (Legacy) Oregon State University Tanguay Lab 120 Hour Post-fertilization zebrafish Assay for Truncated Body (AID 2283655)
# Outline: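 Binary presence/absence of truncated body is recorded at 120 hpf by brightfield, with non-mortality endpoints skipped after death. Exposure is static from 6 hpf in sealed dark plates at 28C, using dechorionated wild-type zebrafish, 0.64% DMSO.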
# [9] = Tanguay_ZF_120hpf_SWIM_legacy: (Legacy) Oregon State University Tanguay Lab 120 Hour Post-fertilization zebrafish Assay for Swim Bladder Malformation (AID 2283654);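 also: swim bladder malformation in each larva scored yes or no under brightfield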
# Outline: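 Static waterborne exposure of single dechorionated Tropical 5D zebrafish embryos, 6–120 hpf, 28C, 0.64% DMSO final. Read-out: swim bladder malformation, present/absent, relative to DMSO negative control; trimethyltin chloride 5uM served as positive control.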
# [10] = Tanguay_ZF_120hpf_PFIN_legacy: (Legacy) Oregon State University Tanguay Lab 120 Hour Post-fertilization zebrafish Assay for Pectoral Fin Malformation (AID 2283648);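 also: each larva judged yes or no for fin defect by brightfield with dead larvae skipped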
# Outline: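 Scoring of pectoral fin malformation was binary, made at 120 hpf on larvae exposed statically from 6 hpf after enzymatic chorion removal. Activity was fitted upward relative to DMSO controls at 0.64% (vol/vol).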
# [11] = system: Thyroperoxidase (TPO), gene 54314; test: CCTE_Simmons_AUR_rTPO: CCTE's Amplex UltraRed Assay for Thyroperoxidase (TPO) Inhibition, Simmons Lab (AID 2283662);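 as to AC50: potency for loss of signal meaning inhibition of peroxidase activity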
# Outline: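 Endpoint is decreased Amplex UltraRed fluorescence after a 30-min, 37C reaction of rat thyroid microsomes with 300 uM H2O2. Eight test concentrations (5 nM–87.5 uM final) in 0.5% DMSO, three biological replicates each.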
# [12] = Tanguay_ZF_120hpf_NC_legacy: (Legacy) Oregon State University Tanguay Lab 120 Hour Post-fertilization zebrafish Assay for Notochord and Tail Malformation (AID 2283656)
# Outline: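 Binary notochord-distortion calls, made by brightfield inspection, form the read-out; activity is fitted in the positive direction against DMSO. Exposure ran statically from 6 to 120 hpf at 28C with 0.64% DMSO.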
# [13] = read-out: ABC Transporter (ABCB1), ABCB1 (gene 5243); test: CLD_ABCB1_6hr: CellzDirect (CLD) Gene Expression Assay for ABC Transporter (ABCB1) at 6 hours (AID 2283659);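 also: hits raise ABCB1 transcript above the DMSO vehicle baseline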
# Outline: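 ABCB1 transcript measured by quantitative nuclease protection assay, chemiluminescent read-out, 6 h after dosing human hepatocyte cultures (0.2% DMSO vehicle, daily redosing). Activity fitted as increase over DMSO baseline; cytotoxicity flagged by phase-contrast morphology.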
# [14] = read-out: Broad substrate specificity ATP-binding cassette transporter ABCG2 (Homo sapiens) (UniProt Q9UNQ0); test: CLD_ABCG2_6hr: CellzDirect (CLD) Gene Expression Assay for ABC Transporter (ABCG2) at 6 hours (AID 2283660)
# Outline: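 ABCG2 mRNA induction measured by qNPA chemiluminescence in human primary hepatocyte cultures, 6 h post-dose. Chemicals tested at several concentrations against a 0.2% DMSO vehicle; positive-direction fit relative to DMSO.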
# [15] = read-out: xenobiotic metabolism (CYP1A1), CYP1A1 (gene 1543); test: CLD_CYP1A1_6hr: CellzDirect (CLD) Gene Expression Assay for xenobiotic metabolism (CYP1A1) at 6 hours (AID 2283661)
# Outline: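 Read-out 6 h post-dose: qNPA chemiluminescent quantitation of transcript induction against 0.2% DMSO. Cells were cultured primary human hepatocytes from two separate donor preparations; phase-contrast morphology annotated apparent cytotoxicity.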
# [16] = read-out: xenobiotic metabolism (CYP1A2), CYP1A2 (gene 1544); test: CLD_CYP1A2_6hr: CellzDirect (CLD) Gene Expression Assay for xenobiotic metabolism (CYP1A2) at 6 hours (AID 2283663)
# Outline: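 mRNA levels quantified by quantitative nuclease protection assay with chemiluminescence, 6 h after dosing human primary hepatocyte cultures (two donors) across several concentrations, vehicle 0.2% DMSO. Induction fitted upward versus DMSO; phase-contrast cytotoxicity annotated.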
# Broad substrate specificity ATP-binding cassette transporter ABCG2 (Homo sapiens), sequence (Q9UNQ0 whole entry, looked up): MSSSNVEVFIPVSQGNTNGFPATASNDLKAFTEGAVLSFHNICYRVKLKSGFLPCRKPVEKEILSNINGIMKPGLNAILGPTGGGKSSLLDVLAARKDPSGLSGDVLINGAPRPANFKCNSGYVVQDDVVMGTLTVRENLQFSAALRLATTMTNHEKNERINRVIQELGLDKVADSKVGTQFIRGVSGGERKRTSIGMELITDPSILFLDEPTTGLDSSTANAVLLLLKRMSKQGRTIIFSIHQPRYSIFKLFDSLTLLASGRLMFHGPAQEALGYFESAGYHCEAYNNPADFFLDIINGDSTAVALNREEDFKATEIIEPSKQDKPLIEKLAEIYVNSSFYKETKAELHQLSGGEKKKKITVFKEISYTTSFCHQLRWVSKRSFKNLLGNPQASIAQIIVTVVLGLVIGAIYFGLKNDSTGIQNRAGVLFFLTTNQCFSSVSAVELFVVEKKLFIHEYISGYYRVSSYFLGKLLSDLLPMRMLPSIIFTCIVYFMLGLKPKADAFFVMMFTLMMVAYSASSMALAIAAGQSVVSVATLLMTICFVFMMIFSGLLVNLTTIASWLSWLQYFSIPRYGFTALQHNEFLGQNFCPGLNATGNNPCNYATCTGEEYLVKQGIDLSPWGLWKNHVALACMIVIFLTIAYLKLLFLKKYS
smiles,measurement,setting,value
NS(=O)(=O)C(F)(F)C(F)(F)C(F)(F)C(F)(F)C(F)(F)C(F)(F)C(F)(F)C(F)(F)F,outcome,[1],inactive
same,outcome,[2],inactive
same,outcome,[3],inactive
same,outcome,[4],inactive
same,AC50,[5],4.88 µM (active)
same,outcome,[6],inactive
same,outcome,[7],inactive
same,outcome,[8],inactive
CO/C=C(/C(=O)OC)c1ccccc1COc1cccc(C(F)(F)F)n1,AC50,[1],12.7 µM (active)
same,AC50,[2],2.43 µM (active)
same,AC50,[3],3.77 µM (active)
same,AC50,[4],18.1 µM (active)
same,AC50,[5],9.15 µM (active)
same,AC50,[6],19.7 µM (active)
same,AC50,[7],9.76 µM (active)
same,AC50,[9],14.5 µM (active)
same,AC50,[8],7.84 µM (active)
Cc1cccc([N+](=O)[O-])c1,outcome,[1],inactive
same,outcome,[2],inactive
same,outcome,[3],inactive
same,outcome,[4],inactive
same,outcome,[10],inactive
same,outcome,[5],inactive
same,outcome,[6],inactive
same,outcome,[9],inactive
same,outcome,[8],inactive
Nn1cnnc1,outcome,[1],inactive
same,outcome,[2],inactive
same,outcome,[3],inactive
same,outcome,[4],inactive
same,outcome,[5],inactive
same,outcome,[7],inactive
same,outcome,[9],inactive
same,outcome,[8],inactive
Cc1ccccc1[N+](=O)[O-],outcome,[1],inactive
same,outcome,[2],inactive
same,outcome,[3],inactive
same,outcome,[4],inactive
same,outcome,[5],inactive
same,outcome,[6],inactive
same,outcome,[7],inactive
same,outcome,[9],inactive
same,outcome,[8],inactive
CCC(=O)O[C@H]1CC[C@H]2[C@@H]3CCC4=CC(=O)CC[C@]4(C)[C@H]3CC[C@]12C,outcome,[1],inactive
same,outcome,[2],inactive
same,outcome,[3],inactive
same,outcome,[4],inactive
same,outcome,[5],inactive
same,outcome,[6],inactive
same,outcome,[7],inactive
same,outcome,[9],inactive
same,outcome,[8],inactive
same,outcome,[11],inactive
Cc1cc2c3c(c1)C(c1ccccc1)=N[C@@H](NC(=O)c1ccncc1)C(=O)N3CC2,outcome,[1],inactive
same,outcome,[2],inactive
same,outcome,[3],inactive
same,outcome,[4],inactive
same,outcome,[5],inactive
same,outcome,[6],inactive
same,outcome,[8],inactive
same,outcome,[12],inactive
Cc1ccccc1O,outcome,[1],inactive
same,outcome,[2],inactive
same,outcome,[3],inactive
same,outcome,[4],inactive
same,outcome,[5],inactive
same,outcome,[6],inactive
same,outcome,[7],inactive
same,outcome,[9],inactive
same,outcome,[8],inactive
CN(C)CCO,outcome,[1],inactive
same,outcome,[2],inactive
same,outcome,[3],inactive
same,outcome,[4],inactive
same,outcome,[5],inactive
same,outcome,[6],inactive
same,outcome,[7],inactive
same,outcome,[9],inactive
same,outcome,[8],inactive
Cc1ccc(O)c(C)c1,outcome,[1],inactive
same,outcome,[2],inactive
same,outcome,[3],inactive
same,outcome,[4],inactive
same,outcome,[5],inactive
same,outcome,[6],inactive
same,outcome,[7],inactive
same,outcome,[9],inactive
same,outcome,[8],inactive
same,outcome,[12],inactive
same,AC50,[11],18.2 µM (active)
ClC1=C(Cl)[C@]2(Cl)[C@@H]3[C@H]4C[C@H]([C@@H]5O[C@H]45)[C@@H]3[C@@]1(Cl)C2(Cl)Cl,outcome,[1],inactive
same,AC50,[2],39 µM (active)
same,AC50,[3],66.7 µM (active)
same,AC50,[4],65.6 µM (active)
same,AC50,[5],66.1 µM (active)
same,outcome,[7],inactive
same,outcome,[9],inactive
same,outcome,[8],inactive
Cc1ccccc1CO[C@@H]1C[C@@]2(C(C)C)CC[C@]1(C)O2,outcome,[1],inactive
same,outcome,[2],inactive
same,outcome,[3],inactive
same,outcome,[4],inactive
same,outcome,[5],inactive
same,outcome,[6],inactive
same,outcome,[7],inactive
same,outcome,[9],inactive
same,outcome,[8],inactive
same,outcome,[12],inactive
same,outcome,[13],inactive
same,outcome,[14],inactive
same,outcome,[15],inactive
same,AC50,[11],28 µM (active)
same,outcome,[16],inactive
Nc1ccc(-c2ccc(N)cc2)cc1,outcome,[1],inactive
same,outcome,[2],inactive
same,outcome,[3],inactive
same,outcome,[4],inactive
same,outcome,[5],inactive
same,outcome,[7],inactive
same,outcome,[9],inactive
same,outcome,[8],inactive
Cc1cc(-c2ccc(N)c(C)c2)ccc1N,outcome,[1],inactive
same,outcome,[2],inactive
same,outcome,[3],inactive
same,outcome,[4],inactive
same,outcome,[5],inactive
same,outcome,[6],inactive
same,outcome,[7],inactive
same,outcome,[9],inactive
same,outcome,[8],inactive
CCC(C)c1cc([N+](=O)[O-])cc([N+](=O)[O-])c1O (stereo unspecified),outcome,[1],inactive
same,outcome,[2],inactive
same,outcome,[3],inactive
same,outcome,[4],inactive
same,outcome,[5],inactive
same,outcome,[6],inactive
same,outcome,[7],inactive
same,outcome,[9],inactive
same,outcome,[8],inactive
ClC1=C(Cl)[C@]2(Cl)[C@@H]3[C@@H](Cl)[C@H]4O[C@H]4[C@@H]3C1(Cl)C2(Cl)Cl,outcome,[1],inactive
same,outcome,[2],inactive
same,outcome,[3],inactive
same,outcome,[4],inactive
same,outcome,[10],inactive
same,outcome,[7],inactive
same,outcome,[8],inactive
